Our source for the Percent Effect values is ChEMBL document CHEMBL3988442, “University of Dundee, Small-Polar-MMV Screening Library” (2021).

The structures appear in SMILES notation. For some of these results: Measured potencies and affinities stand elsewhere.

Parameters in all cases: scale not given: direction of the effect not stated beside the values
In assay [1] the target is Protein translocase subunit SecA (Escherichia coli (strain K12)) (UniProt P10408). As to the kind of experiment: Assay to Identify E. coli SecA ATPase Inhibitors. The format is functional. Particulars: 30 µM.
Protein translocase subunit SecA (Escherichia coli (strain K12)), sequence (P10408 whole entry): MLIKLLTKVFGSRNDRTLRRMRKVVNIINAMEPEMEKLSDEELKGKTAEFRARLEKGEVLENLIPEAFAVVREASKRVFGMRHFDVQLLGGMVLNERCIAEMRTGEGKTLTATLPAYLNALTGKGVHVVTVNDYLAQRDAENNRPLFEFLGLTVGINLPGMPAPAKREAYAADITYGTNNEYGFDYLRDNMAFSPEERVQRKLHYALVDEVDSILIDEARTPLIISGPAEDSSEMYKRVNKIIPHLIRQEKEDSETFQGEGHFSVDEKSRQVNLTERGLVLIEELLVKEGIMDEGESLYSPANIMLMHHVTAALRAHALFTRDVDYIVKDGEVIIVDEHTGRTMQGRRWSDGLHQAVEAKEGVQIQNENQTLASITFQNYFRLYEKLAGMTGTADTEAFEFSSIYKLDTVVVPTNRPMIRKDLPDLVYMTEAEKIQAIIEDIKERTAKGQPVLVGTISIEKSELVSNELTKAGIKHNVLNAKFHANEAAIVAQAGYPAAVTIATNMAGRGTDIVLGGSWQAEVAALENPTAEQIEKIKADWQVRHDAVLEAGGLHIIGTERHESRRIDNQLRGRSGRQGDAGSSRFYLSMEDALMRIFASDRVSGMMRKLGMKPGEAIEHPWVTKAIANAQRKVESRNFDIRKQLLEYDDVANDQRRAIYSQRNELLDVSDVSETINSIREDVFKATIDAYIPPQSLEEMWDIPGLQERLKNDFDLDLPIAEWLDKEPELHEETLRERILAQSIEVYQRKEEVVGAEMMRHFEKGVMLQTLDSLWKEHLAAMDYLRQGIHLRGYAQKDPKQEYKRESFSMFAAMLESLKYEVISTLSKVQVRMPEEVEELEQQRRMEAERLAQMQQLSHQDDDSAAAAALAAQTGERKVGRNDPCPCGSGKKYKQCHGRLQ
Assay [2] addresses T1, Ubiquitin-activating enzyme e1, putative (Leishmania donovani (strain BPK282A1)) (UniProt E9BSI1).
T1 sequence (whole entry): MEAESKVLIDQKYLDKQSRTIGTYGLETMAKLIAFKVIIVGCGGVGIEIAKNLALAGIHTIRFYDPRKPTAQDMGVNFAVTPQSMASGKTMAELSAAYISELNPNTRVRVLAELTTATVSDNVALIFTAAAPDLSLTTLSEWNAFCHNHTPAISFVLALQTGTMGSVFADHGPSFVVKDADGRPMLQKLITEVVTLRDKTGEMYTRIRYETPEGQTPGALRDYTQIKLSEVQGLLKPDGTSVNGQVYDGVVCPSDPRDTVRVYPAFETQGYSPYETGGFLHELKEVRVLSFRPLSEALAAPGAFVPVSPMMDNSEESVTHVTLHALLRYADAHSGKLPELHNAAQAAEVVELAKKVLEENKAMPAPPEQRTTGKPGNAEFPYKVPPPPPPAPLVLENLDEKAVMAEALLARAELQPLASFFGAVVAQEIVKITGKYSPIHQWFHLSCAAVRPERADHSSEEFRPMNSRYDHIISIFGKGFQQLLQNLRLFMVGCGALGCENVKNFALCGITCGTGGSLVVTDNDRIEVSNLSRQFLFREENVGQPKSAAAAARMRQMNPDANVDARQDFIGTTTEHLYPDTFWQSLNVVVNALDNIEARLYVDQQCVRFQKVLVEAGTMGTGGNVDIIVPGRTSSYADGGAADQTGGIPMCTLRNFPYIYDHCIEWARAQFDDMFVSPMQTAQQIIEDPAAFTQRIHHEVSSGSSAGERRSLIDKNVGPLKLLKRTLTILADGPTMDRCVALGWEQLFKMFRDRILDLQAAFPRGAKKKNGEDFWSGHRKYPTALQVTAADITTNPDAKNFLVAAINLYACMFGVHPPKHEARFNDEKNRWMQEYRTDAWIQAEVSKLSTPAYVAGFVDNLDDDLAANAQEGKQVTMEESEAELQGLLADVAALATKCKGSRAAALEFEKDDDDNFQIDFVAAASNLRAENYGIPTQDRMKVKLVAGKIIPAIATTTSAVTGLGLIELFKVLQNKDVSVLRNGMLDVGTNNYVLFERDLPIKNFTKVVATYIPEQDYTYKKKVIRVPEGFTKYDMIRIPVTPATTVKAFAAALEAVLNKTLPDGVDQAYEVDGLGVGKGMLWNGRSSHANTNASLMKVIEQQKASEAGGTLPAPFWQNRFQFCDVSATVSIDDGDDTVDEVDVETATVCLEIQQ
In words: Leishmania donovani Ubiquitin Activating Enzyme (LdE1). Type of assay: functional. Particulars: 30 µM.

For assay [3], the target named is AMP-activated protein kinase, AMPK (Homo sapiens) (UniProt P54646+O43741+P54619+Q9UGJ0+Q9Y478+Q13131+Q9UGI9). As to the kind of experiment: AMP-dependent Kinase enzyme assay. An in vitro enzyme assay that detects ADP turnover that is directly proportional to AMPK activity. This uses naive AMPK that is activated during the assay with MK-8722. To be noted: 30 µM. Type of assay: functional.

In assay [4] the target is Sialic acid-binding Ig-like lectin 9 (Homo sapiens) (UniProt Q9Y336). In words: Hs-Siglec9 ALPHAscreen SOP 20170721. To be noted: 10 µM.
Sialic acid-binding Ig-like lectin 9 (Homo sapiens), sequence (Q9Y336 whole entry): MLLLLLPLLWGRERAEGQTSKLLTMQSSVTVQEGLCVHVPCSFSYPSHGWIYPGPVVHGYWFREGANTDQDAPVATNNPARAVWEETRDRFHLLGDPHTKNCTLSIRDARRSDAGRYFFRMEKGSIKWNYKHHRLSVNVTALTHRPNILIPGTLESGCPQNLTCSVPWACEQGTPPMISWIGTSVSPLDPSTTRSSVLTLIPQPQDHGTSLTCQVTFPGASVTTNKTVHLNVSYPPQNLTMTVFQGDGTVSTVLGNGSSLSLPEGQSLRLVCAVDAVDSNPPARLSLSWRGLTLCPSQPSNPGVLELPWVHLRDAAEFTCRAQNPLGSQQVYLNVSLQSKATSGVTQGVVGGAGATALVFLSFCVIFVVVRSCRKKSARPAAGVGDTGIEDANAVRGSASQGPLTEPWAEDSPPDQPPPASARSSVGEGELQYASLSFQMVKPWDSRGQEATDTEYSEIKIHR
The test system of another assay is Trypanosoma cruzi. In words: Trypanosoma cruzi phosphomannomutase and mannose-1-phosphate guanylyltransferase assay. The format is functional. To be noted: 10 µM.
In assay [5] the target is T2, Arginase-2, mitochondrial (Homo sapiens) (UniProt P78540).
T2 sequence (whole entry): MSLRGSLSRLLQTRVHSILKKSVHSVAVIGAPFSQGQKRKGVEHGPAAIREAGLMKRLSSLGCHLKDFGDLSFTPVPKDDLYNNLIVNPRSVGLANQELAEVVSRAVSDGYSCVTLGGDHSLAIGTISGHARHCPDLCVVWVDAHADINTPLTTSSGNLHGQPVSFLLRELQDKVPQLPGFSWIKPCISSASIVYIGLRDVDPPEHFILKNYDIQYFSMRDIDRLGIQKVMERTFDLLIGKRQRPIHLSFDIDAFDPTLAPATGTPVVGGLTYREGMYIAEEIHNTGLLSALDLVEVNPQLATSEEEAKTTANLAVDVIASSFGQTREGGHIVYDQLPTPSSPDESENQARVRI
In words: in vitro enzyme assay to detect the production of urea directly proportional to the activity of Arginase II. Note: in the data most compounds retested in dose-response had high values. Particulars: 33.3 µM. The format is functional.

In assay [6] the target is T3, Proteasome subunit beta (Trypanosoma cruzi) (UniProt O96673).
T3 sequence (whole entry): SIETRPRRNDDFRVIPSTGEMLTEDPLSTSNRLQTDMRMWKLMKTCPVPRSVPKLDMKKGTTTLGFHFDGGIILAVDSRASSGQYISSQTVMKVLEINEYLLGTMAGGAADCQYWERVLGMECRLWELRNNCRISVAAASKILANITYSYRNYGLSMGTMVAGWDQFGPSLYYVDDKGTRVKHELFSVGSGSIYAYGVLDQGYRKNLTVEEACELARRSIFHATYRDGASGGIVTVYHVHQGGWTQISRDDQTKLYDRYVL
In words: Trypanosoma cruzi proteasome chymotrypsin-like activity (TcProtChymo) assay. Note: in the data most compounds retested in dose-response had high values. Type of assay: functional. To be noted: 9.37 µM.

For the next assay, the species on record is Homo sapiens. As to the kind of experiment: To identify inhibition of the IFN signalling (Jak-Stat) pathway via expression of an eGFP reporter gene under the control of an IFN-stimulated response element (ISRE) containing MxA promoter. The format is functional. To be noted: 30 µM. (In general: A reporter such as luciferase makes a cellular process visible.)

The target of assay [7] is T4, Tyrosyl-tRNA synthetase, putative (Trypanosoma cruzi (strain CL Brener)) (UniProt Q4DSP6).
T4 sequence (whole entry): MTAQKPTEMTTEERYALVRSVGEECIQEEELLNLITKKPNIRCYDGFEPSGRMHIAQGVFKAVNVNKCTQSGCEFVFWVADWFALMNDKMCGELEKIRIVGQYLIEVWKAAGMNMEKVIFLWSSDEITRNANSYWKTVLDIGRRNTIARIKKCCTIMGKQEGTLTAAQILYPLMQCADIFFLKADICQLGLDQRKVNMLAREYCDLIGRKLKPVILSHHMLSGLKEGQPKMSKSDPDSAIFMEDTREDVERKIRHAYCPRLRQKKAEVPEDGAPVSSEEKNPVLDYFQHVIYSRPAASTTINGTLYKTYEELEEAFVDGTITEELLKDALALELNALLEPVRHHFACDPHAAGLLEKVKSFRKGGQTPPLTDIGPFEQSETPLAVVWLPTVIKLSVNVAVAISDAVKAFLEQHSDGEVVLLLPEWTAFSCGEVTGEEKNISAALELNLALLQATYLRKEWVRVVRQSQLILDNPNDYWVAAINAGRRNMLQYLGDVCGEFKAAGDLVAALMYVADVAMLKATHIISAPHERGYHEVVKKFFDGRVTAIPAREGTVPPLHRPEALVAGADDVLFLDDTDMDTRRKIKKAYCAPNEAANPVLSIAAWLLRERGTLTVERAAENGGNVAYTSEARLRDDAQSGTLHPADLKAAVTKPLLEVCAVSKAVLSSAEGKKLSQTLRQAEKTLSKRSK
As to the kind of experiment: Trypanosoma cruzi tyrosyl tRNA synthetase (TcYRS) _High Tyrosine SOP. Note: in the data most compounds retested in dose-response had high values. The format is functional. Particulars: 30 µM.

Assay [8] concerns the target T4, Tyrosyl-tRNA synthetase, putative (Trypanosoma cruzi (strain CL Brener)). As to the kind of experiment: Trypanosoma cruzi tyrosyl tRNA synthetase (TcYRS) SOP. To be noted: 30 µM. Type of assay: functional.
The target of assay [9] is Chromo domain-containing protein 1 (Saccharomyces cerevisiae (strain ATCC 204508 / S288c) (Baker's yeast)) (UniProt P32657). As to the kind of experiment: ScCHD-1 Enzyme Inhibition Assay. Note: in the data most compounds retested in dose-response had high values. Type of assay: functional. Particulars: 30 µM.
Chromo domain-containing protein 1 (Saccharomyces cerevisiae (strain ATCC 204508 / S288c) (Baker's yeast)), sequence (P32657 whole entry, the tested form may be a part): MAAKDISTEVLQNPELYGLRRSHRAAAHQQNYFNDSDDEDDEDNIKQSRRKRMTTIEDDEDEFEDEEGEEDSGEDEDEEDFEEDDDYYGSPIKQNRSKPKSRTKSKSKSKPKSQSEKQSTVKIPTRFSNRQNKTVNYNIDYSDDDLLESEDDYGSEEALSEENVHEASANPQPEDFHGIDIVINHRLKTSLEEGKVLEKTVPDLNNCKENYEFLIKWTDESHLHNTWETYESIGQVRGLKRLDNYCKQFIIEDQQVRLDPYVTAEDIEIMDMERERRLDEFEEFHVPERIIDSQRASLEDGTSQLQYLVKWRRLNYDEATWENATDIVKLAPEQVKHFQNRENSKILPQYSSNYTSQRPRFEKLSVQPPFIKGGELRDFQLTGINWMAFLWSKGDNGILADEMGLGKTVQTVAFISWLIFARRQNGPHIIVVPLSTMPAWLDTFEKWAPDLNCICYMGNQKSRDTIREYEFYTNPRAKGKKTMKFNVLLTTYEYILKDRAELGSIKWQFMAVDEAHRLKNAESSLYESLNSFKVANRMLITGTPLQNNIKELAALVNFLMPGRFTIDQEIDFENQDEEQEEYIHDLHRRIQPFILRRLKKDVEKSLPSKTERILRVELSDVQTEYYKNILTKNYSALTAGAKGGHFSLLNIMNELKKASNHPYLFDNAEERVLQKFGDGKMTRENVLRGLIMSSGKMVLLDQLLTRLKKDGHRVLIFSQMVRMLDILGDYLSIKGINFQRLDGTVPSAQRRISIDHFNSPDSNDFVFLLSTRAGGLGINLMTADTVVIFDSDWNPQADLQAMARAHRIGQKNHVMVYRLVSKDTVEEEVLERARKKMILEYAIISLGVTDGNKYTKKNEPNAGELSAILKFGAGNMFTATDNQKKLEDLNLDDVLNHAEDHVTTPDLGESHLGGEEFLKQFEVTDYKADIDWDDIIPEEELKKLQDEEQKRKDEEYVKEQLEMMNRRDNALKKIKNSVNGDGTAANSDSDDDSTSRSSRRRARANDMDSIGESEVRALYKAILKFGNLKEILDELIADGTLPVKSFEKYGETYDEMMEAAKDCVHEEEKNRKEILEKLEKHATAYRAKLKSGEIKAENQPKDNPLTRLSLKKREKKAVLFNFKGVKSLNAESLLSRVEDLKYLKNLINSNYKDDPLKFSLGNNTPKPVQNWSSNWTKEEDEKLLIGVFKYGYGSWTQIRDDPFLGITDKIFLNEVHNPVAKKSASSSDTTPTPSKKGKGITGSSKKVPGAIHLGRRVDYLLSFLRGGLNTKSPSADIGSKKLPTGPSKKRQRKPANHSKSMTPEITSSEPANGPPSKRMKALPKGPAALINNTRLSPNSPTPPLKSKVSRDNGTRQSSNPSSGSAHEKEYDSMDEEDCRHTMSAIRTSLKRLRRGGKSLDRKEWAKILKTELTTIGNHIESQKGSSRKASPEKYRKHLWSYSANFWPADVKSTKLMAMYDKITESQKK

In the case of `COCCCn1c(CN2CCCC(O)C2)cnc1S(=O)(=O)C1CCCC1` (stereo unspecified), the Percent Effect is -5.06% in assay [1]; 10.4% in assay [2]; -2.5% in assay [3]; 10.5% in assay [4]; 4.62% in the assay with Trypanosoma cruzi; -85.5% in [5]. Further, the Percent Effect in assay [6] was 3.99%; in the assay filed under Homo sapiens, -9.18%; in assay [7] it was 3.23%; in assay [8], 11.1%; in [9], -11%.
Take `CC(C)Cc1noc(CN2CCCC(Cn3cncn3)C2)n1` (stereo unspecified): the Percent Effect is -4.29% in assay [1]; 16.2% in assay [2]; -4.96% in [3]; 16.6% in [4]; 3.25% with Trypanosoma cruzi; 2.03% in [5]. Further, the Percent Effect in assay [6] is 7%; in the assay listed under Homo sapiens, 13.5%; in [7], 11.9%; in [8] it was 28.1%; in assay [9], -7.85%.
Consider `O=C(C1CCOCC1)N1CCC2(CC1)CC(Oc1ccccc1)CO2` (stereo unspecified), for which the Percent Effect in assay [1] was 0.293%; in [2], 8.22%; in assay [3], -6.45%; in assay [4] it was 5.89%; in the assay on Trypanosoma cruzi, 0.595%; in [5] it was -5.59%. Also, the Percent Effect in assay [6] is 7.28%; in the assay listed under Homo sapiens, 14.1%; in [7], 6.25%; in assay [8], 16.1%; in assay [9] it was -0.343%.
As for `CCN(CC)C(=O)Cn1ccc2cc(NC(=O)C3CCCO3)ccc21` (stereo unspecified), the Percent Effect in assay [1] is -3.96%; in assay [2], 26.3%; in [3] it was -13.9%; in assay [4] it was 1.14%; with Trypanosoma cruzi it was 6.39%; in assay [5], -1.53%. Besides, the Percent Effect in [6] was 16.5%; in the assay filed under Homo sapiens, 2.47%; in [7], 6.37%; in [8] it was 17.1%; in assay [9] it was -14.2%.
Consider `Cc1occc1C(=O)Nc1ccnc(OC2CCOC2)c1` (stereo unspecified), for which the Percent Effect in [1] was -0.474%; in assay [2], 6.94%; in assay [3], -7.48%; in assay [4] it was 6.54%; in the assay with Trypanosoma cruzi, 4.57%; in assay [5], 7.95%. For the same compound, the Percent Effect in assay [6] was 14.7%; in the assay filed under Homo sapiens, 3.88%; in assay [7], -2.1%; in assay [8], 2.56%; in assay [9] it was -2.37%.
Consider `CC(C)c1cc(NC(=O)c2ccc(NC3CC3)nc2)[nH]n1`, for which the Percent Effect was -5.31% in assay [1]; 13% in assay [2]; 111% in assay [3]; 10.4% in assay [4]; 8.24% with Trypanosoma cruzi; -6.05% in [5]. Moreover, the Percent Effect in [6] is 11.5%; in the assay listed under Homo sapiens, -1.61%; in [7], 7.77%; in assay [8], 24.4%; in [9] it was -8.09%.
As for `COCc1cc(NCc2cc(F)ccc2F)n2nccc2n1`, the Percent Effect in assay [1] is -3.49%; in assay [2] it was -2.74%; in assay [3], -7.06%; in [4] it was 1.05%; in the assay on Trypanosoma cruzi it was -5.68%; in assay [5], 2.27%. The Percent Effect is 5.15% in assay [6]; 15.9% in the assay listed under Homo sapiens; 2.15% in assay [7]; 7.5% in [8]; -6.68% in assay [9].
Consider `COc1cc(C)nc(N2CCN(C(=O)CCn3cc(C)cn3)CC2)n1`, for which the Percent Effect was -1.32% in assay [1]; 10.1% in [2]; 1.67% in assay [3]; 2.37% in assay [4]; -6.52% in the assay with Trypanosoma cruzi; 4.94% in assay [5]. In addition, the Percent Effect in assay [6] is -6.47%; in the assay listed under Homo sapiens, 11%; in assay [7], -6.4%; in [8], 11.4%; in assay [9] it was -2.89%.
In the case of `COc1ccc(NC(C)C(=O)N2CCN(c3ncccn3)CC2)cn1` (stereo unspecified), the Percent Effect is -5.21% in assay [1]; 8.22% in [2]; -137% in assay [3]; -2.83% in assay [4]; 3.13% in the assay on Trypanosoma cruzi; 8.18% in [5]. Moreover, the Percent Effect in assay [6] was 0.71%; in the assay filed under Homo sapiens, -4.13%; in assay [7] it was 3.23%; in assay [8], 7.5%; in [9] it was -3.06%.
For `OC1(CN2CCCC2)CCCN(Cc2ccc(F)cc2Cl)C1` (stereo unspecified), the Percent Effect in assay [1] is -2.56%; in [2], 0%; in assay [3], -4.18%; in [4], -3.78%; with Trypanosoma cruzi it was -7.5%; in [5], 3.12%. Moreover, the Percent Effect in assay [6] is 12%; in the assay listed under Homo sapiens, 5.3%; in [7], 3.83%; in assay [8], 11.1%; in [9], -3.94%.
For the compound `CCN(C(c1cccnc1)c1ccc2c(c1)CCO2)S(C)(=O)=O` (stereo unspecified), the Percent Effect in assay [1] was -3.35%; in assay [2], 5.48%; in assay [3] it was -1.35%; in assay [4], 6.82%; in the assay with Trypanosoma cruzi, 6.75%; in assay [5], -6.79%. In addition, the Percent Effect was 3.17% in assay [6]; 4.95% in the assay listed under Homo sapiens; 1.04% in assay [7]; 8.64% in [8]; -2.4% in assay [9].
